Results from PubChem BioAssay (Tox21).
Where “and” joins values, the source holds several entries; their conditions need not be identical. Equal values may be shown once. Inconclusive results are not listed. Where a structure was tested more than once in an assay, its records may differ in their call. Calls of active or inactive are those of the source. Unless noted, calls come from the whole dose curve; as a rule, active = well fitted curve in the direction sought with a large enough effect in the repeat runs; inconclusive = weak or mixed curves; inactive = no such curve, though single readings can be large; an effect the other way counts as inactive or inconclusive.

What was measured:
[1] = qHTS assay to identify small molecule agonists of the vitamin D receptor (VDR) signaling pathway - cell viability counter screen (AID 743224); note: nearly all actives have a fitted effect of over 50% in size; note: potency is the fitted concentration of half-maximal effect
How it was run: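 Compounds were pin-transferred onto VDR-bla cells plated 4 h earlier; following 16 h incubation at 37C, cell viability was quantified by CellTiter-Glo luminescence after 30 min at room temperature.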

[2] = qHTS assay to identify small molecule antagonists of the vitamin D receptor (VDR) signaling pathway - cell viability counter screen (AID 743225); note: nearly all actives have a fitted effect of over 50% in size; note: potency is the fitted concentration of half-maximal effect
How it was run: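 Viability counter screen run in the same wells as the beta-lactamase reporter assay: HEK 293T VDR-UAS-bla cells, 16 h compound exposure at 37C with 3 nM (final) 1-alpha,25-dihydroxyvitamin D3. CellTiter-Glo luminescence, 30 min, room temperature.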

[3] = qHTS assay to identify small molecule agonists of the NFkB signaling pathway - cell viability counter screen (AID 1159515; calls by dose curve; note: series mostly up to about 61 µM; % is set by controls: 0 for no effect and ±100 for the full control effect; nearly all actives have a fitted effect of over 55% in size)
How it was run: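 Parallel cytotoxicity counter screen in ME-180 cells carrying an NFkB-response-element beta-lactamase reporter, 2,000 cells/well. Compound exposure lasted 5 hr at 37 C, 5% CO2. Cell viability was quantified by CellTiter-Glo luminescence.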

[4] = qHTS assay to identify small molecule agonists of the endoplasmic reticulum stress response signaling pathway (AID 1159516; active = well fitted activation curve with a large enough effect in the signal ratio in the repeat runs, not every such curve was filed as active; the % refers to the signal ratio; note: % is set by controls: 0 for no effect and ±100 for the full control effect)
How it was run: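 Using a HeLa line with an ESRE-driven beta-lactamase gene, agonist activity was measured by FRET substrate fluorescence (460 and 530 nm emission) after cells were treated with compounds for 5 hr at 37 C and 5% CO2.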

[5] = molecular target: Nuclear receptor ROR-gamma (Homo sapiens) (UniProt P51449); assay: qHTS assay to identify small molecule antagonists of the retinoid-related orphan receptor gamma (ROR-gamma) signaling pathway (AID 1159521; note: nearly all actives have a fitted effect of over 50% in size; note: potency is the fitted concentration of half-maximal effect)
How it was run: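 Luminescence readout (ONE-Glo, 30 min RT) after 16 h doxycycline induction; loss of signal scored as antagonism. CHO cells with TET-inducible RORγ and RORE-LUC reporter; compounds added 2 h before 1 uM final doxycycline.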

[6] = qHTS assay to identify small molecule agonists of the AP-1 signaling pathway - cell viability counter screen (AID 1159525; calls by dose curve; note: nearly all actives have a fitted effect of over 55% in size)
How it was run: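 Each titration point was normalised to DMSO and tetra n-octyl ammonium bromide controls. The read was Cell Titer Glo luminescence after 30 min at RT, following 5 h compound exposure of ME-180 AP-1-bla cells at 37 °C.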

[7] = qHTS assay to identify small molecule agonists of the AP-1 signaling pathway (AID 1159526; calls by dose curve; note: % is set by controls: 0 for no effect and ±100 for the full control effect)
[8] = qHTS assay to identify small molecule agonists of the RXR signaling pathway - cell viability counter screen (AID 1159529); note: nearly all actives have a fitted effect of over 50% in size; note: potency is the fitted concentration of half-maximal effect
How it was run: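 Luminescence from CellTiter-Glo (30 min, RT) measured viability in the same wells as the beta-lactamase reporter readout. Cells: GeneBLAzer RXR-alpha HEK 293T, 2% charcoal-stripped FBS. Compound exposure 16 hr, 37 C.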

[9] = qHTS assay to identify small molecule antagonists of the retinoid acid receptor (RAR) signaling pathway - cell viability counter screen (AID 1159551); note: % is set by controls: 0 for no effect and ±100 for the full control effect; nearly all actives have a fitted effect of over 35% in size
How it was run: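 ATP-based viability, C3RL4 cells, 6 h at 37 C with 1 uM final retinol co-added after compound; luminescence read 30 min post CellTiter-Glo, RT.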

[10] = qHTS assay to identify small molecule agonists of the retinoic acid receptor (RAR) signaling pathway (AID 1159553); note: % is set by controls: 0 for no effect and ±100 for the full control effect
How it was run: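 Quantitative high-throughput format: the Tox21 10K library was tested on C3RL4 RARE-luciferase cells for 6 hr at 37 C and 5% CO2, with luminescence measured after a 30 min room-temperature reagent step.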

[11] = qHTS assay to identify small molecule agonists of the endoplasmic reticulum stress response signaling pathway - cell viability counter screen (AID 1159517; calls by dose curve)
How it was run: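 Cpd-treated ESRE-bla HeLa (5 hr, 37 C) → LiveBLAzer 2 hr RT → CellTiter-Glo 30 min RT → luminescence.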

[12] = molecular target: Retinoic acid receptor RXR-alpha (Homo sapiens) (UniProt P19793); assay: qHTS assay to identify small molecule agonists of the RXR signaling pathway (AID 1159527; calls by dose curve; note: % is set by controls: 0 for no effect and ±100 for the full control effect; nearly all actives have a fitted effect of over 35% in size)
Sequence of Retinoic acid receptor RXR-alpha (Homo sapiens) (P19793 whole entry, looked up): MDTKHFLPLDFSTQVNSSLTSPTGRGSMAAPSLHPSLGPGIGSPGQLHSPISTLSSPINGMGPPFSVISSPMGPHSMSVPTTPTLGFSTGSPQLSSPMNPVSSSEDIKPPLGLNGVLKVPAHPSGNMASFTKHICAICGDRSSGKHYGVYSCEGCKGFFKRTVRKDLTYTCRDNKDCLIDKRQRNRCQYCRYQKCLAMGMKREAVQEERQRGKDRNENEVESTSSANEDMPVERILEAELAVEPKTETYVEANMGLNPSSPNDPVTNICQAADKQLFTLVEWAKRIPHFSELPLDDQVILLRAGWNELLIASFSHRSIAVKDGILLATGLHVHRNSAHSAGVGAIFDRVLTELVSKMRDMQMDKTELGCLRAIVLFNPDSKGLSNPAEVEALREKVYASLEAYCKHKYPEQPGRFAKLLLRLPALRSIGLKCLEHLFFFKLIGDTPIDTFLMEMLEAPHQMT
How it was run: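 Agonist mode; 9-cis retinoic acid positive control. HEK 293T UAS-bla reporter cells, 2% charcoal-stripped FBS, 16 hr compound exposure at 37 C/5% CO2. LiveBLAzer B/G FRET substrate 2 hr RT; ex 405, em 460/530 nm.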

[13] = qHTS assay to identify small molecule antagonists of the retinoic acid receptor (RAR) signaling pathway (AID 1159552)
How it was run: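 Luminescence from a RARE luciferase reporter in C3RL4 cells served as read-out. Cells received compounds together with 1 uM final retinol and incubated 6 hr at 37 C before detection reagent was added for 30 min at room temperature.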

[14] = qHTS assay to identify small molecule antagonists of the estrogen related receptor (ERR) signaling pathway - cell viability counter screen (AID 1224818);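 note: series mostly up to about 46 µM; viability measured after 17.5 h of compound exposure; % is set by controls: 0 for no effect and ±100 for the full control effect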
How it was run: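 Quantitative high-throughput viability counter screen in ERR cells. Compounds (DMSO) incubated 17.5 h at 37 C; read-out was CellTiter-Fluor fluorescence.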

[15] = qHTS assay to identify small molecule antagonists of the estrogen related receptor (ERR) signaling pathway (AID 1224819)
How it was run: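 ERR reporter cell line (NTP) plated at 2,000 cells/well, settled 6 h at 37C/5% CO2, then exposed to LOPAC compounds for 18 h at 37C. One-Glo luciferase luminescence read after 30 min at room temperature.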

[16] = qHTS assay to identify small molecule agonists of the estrogen related receptor (ERR) signaling pathway (AID 1224820); note: % is set by controls: 0 for no effect and ±100 for the full control effect
How it was run: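 After 6 h plating (2,000 cells/well) and 18 h compound treatment at 37 C, ERR cells were lysed with One-Glo and luminescence read after 30 min at room temperature.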

[17] = system: estrogen-related receptor alpha (ERRalpha) with PGC-1alpha coactivator, human; assay: qHTS assay to identify small molecule antagonists of the estrogen related receptor signaling pathway with the pleiotropic PPARgamma coactivator (PGC) (AID 1224821; calls by dose curve)
How it was run: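 Luminescence from One-Glo luciferase reagent (30 min, room temperature) measured after 18 h compound treatment at 37 °C. Cells carry the PGC/ERR reporter and were seeded 6 h prior to dosing.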

[18] = qHTS assay to identify small molecule antagonists of the estrogen related receptor signaling pathway with the pleiotropic PPARgamma coactivator (PGC) cell viability counter screen (AID 1224822)
How it was run: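 Cytotoxicity in the PGC/ERR cell line is assessed with CellTiter-Fluor, read as fluorescence intensity 30 min after reagent addition, following 17.5 h compound treatment at 37 C.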

[19] = qHTS assay to identify small molecule agonists of the estrogen related receptor signaling pathway with the pleiotropic PPARgamma coactivator (PGC) (AID 1224823); note: % is set by controls: 0 for no effect and ±100 for the full control effect
How it was run: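 Luminescence from One-Glo reagent (30 min, room temperature) was read after 18 h compound treatment at 37 C of PGC/ERR cells plated 6 h beforehand; compounds delivered in DMSO by pin tool.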

[20] = qHTS assay to identify small molecule antagonists of the retinoid-related orphan receptor gamma (ROR-gamma) signaling pathway - cell viability counter screen (AID 1159520)
How it was run: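 Tet-on ROR gamma CHO cells (1,000/well) were plated 4 hr, given compounds in DMSO for 2 hr at 37 C, then induced with 1 uM final doxycycline for 16 hr. Viability was read as ATP by CellTiter-Glo luminescence after 30 min.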

CCCCCCCCCCCC[N+](C)(C)C
inactive: Potency [3] | outcome [4] | Potency [6] | Potency [7] | Potency [9] | Potency [10]
active: Potency [1] 49 µM and 21.9 µM | Potency [2] 54.9 µM | Potency [5] 24.3 µM and 21.7 µM | Potency [8] 54.8 µM and 54.9 µM and 49 µM

C=CS(=O)(=O)O
inactive: Potency [1] | Potency [2] | Potency [3] | outcome [4] | Potency [11] | Potency [5] | Potency [6] | Potency [7] | Potency [12] | Potency [8] | Potency [9] | Potency [13] | Potency [10]

NC(Cc1ccc(Cl)cc1)C(=O)O (configuration not stated)
inactive: activity change, negative = cytotoxicity [1] 2.72% [at 0.55 µM] | viability change, negative = cytotoxic [2] -8.18% [at 0.628 µM] | activity, negative = cytotoxic [3] 8.56% [at 0.628 µM] | activation [4] 2.37% [at 0.628 µM] | activity change, negative = cytotoxicity [11] 3.91% [at 0.628 µM] | activity change, negative = inhibition [5] 14.9% [at 0.35 µM] | viability change, negative = cytotoxic [6] -2.41% [at 0.29 µM] | activation [7] -0.248% [at 0.29 µM] | activity change, negative = cytotoxicity [8] 5.89% [at 0.29 µM] | activity change, negative = cytotoxicity [9] 2.93% [at 0.349 µM] | activity, negative = inhibition [13] 4.68% [at 0.349 µM] | activation [10] 0.724% [at 0.756 µM] | Potency [14] | Potency [15] | outcome [16] | Potency [17] | Potency [18] | outcome [19]

O=C(O)c1cn(-c2ccc(F)cc2)c2cc(N3CCNCC3)c(F)cc2c1=O
inactive: Potency [1] | Potency [2] | Potency [3] | outcome [4] | Potency [11] | Potency [5] | Potency [6] | Potency [7] | Potency [12] | Potency [8] | Potency [9] | Potency [13] | Potency [10]

CCOC(=O)C(C)C(C)=O (configuration not stated)
inactive: Potency [1] | Potency [2] | Potency [3] | outcome [4] | Potency [11] | Potency [5] | Potency [6] | Potency [7] | Potency [12] | Potency [8] | Potency [9] | Potency [13] | Potency [10]

CCC[C@H](N[C@@H](C)C(=O)N1[C@H](C(=O)O)C[C@@H]2CCCC[C@@H]21)C(=O)OCC
inactive: Potency [1] | Potency [2] | Potency [3] | outcome [4] | Potency [11] | Potency [5] | Potency [6] | Potency [7] | Potency [12] | Potency [8] | Potency [9] | Potency [13] | Potency [10]

CCCCCC(=O)O[C@]1(C(C)=O)CC[C@H]2[C@@H]3CCC4=CC(=O)CC[C@]4(C)[C@H]3CC[C@@]21C
active: Potency [2] 43.4 µM and 23.9 µM | Potency [20] 60.7 µM | Potency [5] 27.1 µM and 23.7 µM | Potency [8] 19.4 µM and 23.9 µM
43.4 µM (active) and inactive: Potency [1]
inactive: Potency [3] | Potency [11] | Potency [6] | Potency [7] | Potency [9]

CCC(C)(Oc1ccc(C2(c3ccc(OC(C)(CC)C(=O)O)cc3)CCCCC2)cc1)C(=O)O (configuration not stated)
inactive: Potency [1] | Potency [2] | Potency [3] | outcome [4] | Potency [11] | Potency [5] | Potency [6] | Potency [7] | Potency [8] | Potency [9] | Potency [13] | Potency [10]
